Experimental data: PubChem BioAssay AID1347076 (National Center for Advancing Translational Sciences (NCATS), 2019)
Several values for one entry are separate records, joined by “and”; a condition that tells them apart may be missing. Equal entries are not always repeated. About 13,000 (3.2%) of roughly 400,000 compounds were called active. Inconclusive results (about 18%) are left out. Calls come from the whole dose curve; as a rule, active = well fitted cell-killing curve with a large enough effect; inconclusive = small, poorly fitted or top-dose-only effect, or effect the other way; inactive = flat fitted curve, though single readings scatter. What follows is part of a selection rich in actives, with near analogues and random picks from the rest.

test: qHTS assay for MDR1-selective chemotherapeutics: Primary screen using the drug-selected MDR subline cells KB-V1; settings: KB-V1 MDR cells viability, CellTiter-Glo, 72 h; series mostly up to 46.1 µM; activity change, negative = cytotoxicity: at the top concentration; note: nearly all actives have a fitted effect of over 60% in size
Procedure, shortened: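 Cytotoxicity toward P-gp-expressing KB-V1 cells was determined as loss of CellTiter-Glo luminescence after 72 h at 37 degrees C. Compounds were tested in quantitative HTS format across a concentration range, with curves fitted to normalized data.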
% is set by controls: 0 for no effect and ±100 for the full control effect; potency is the fitted concentration of half-maximal effect.

Compound	activity change, negative = cytotoxicity	Potency
Cc1[nH]c2ccccc2c1C(=O)CN1CC(C)CC(C)C1 (stereo not drawn)	-4.45% (inactive)	
O=C(c1ccc(S(=O)(=O)NCc2ccco2)cc1)N1CCN(c2ccccc2)CC1	-12.4% (inactive)	
c1ccc(Cc2c(-c3ccco3)nc3c4ccccc4ccn23)cc1	-25.8% (inactive)	
COC(=O)[C@]12CCCCC=C1N(Cc1ccco1)C(=O)[C@H](CC(=O)NCC1CCCCC1)C2	6.39% (inactive)	
COc1cc(C2c3cc4c(cc3C(O)C3COC(=O)C23)OCO4)cc(OC)c1OC (stereo not drawn)		4.11 µM (active) and 231 nM (active)
COc1ccccc1N1CCN(C(=O)c2c(-c3c(Cl)cccc3Cl)noc2C)CC1	0% (inactive)	
C/C(=N\Nc1ncc(Cl)cc1Cl)c1ccc(S(=O)(=O)NCc2ccco2)cc1		2.06 µM (active)
COc1cccc(OCC(=O)NCCS(=O)(=O)N2CCN(c3ccccc3)CC2)c1	-0.223% (inactive)	
Cc1cccc(C(=O)N[C@H](C(=O)NCc2cccs2)C(C)C)c1		9.2 µM (active)
N=C1C(c2nc3ccccc3s2)=C(O)CN1NC(=O)c1ccc([N+](=O)[O-])cc1		18.4 µM (active)
COCCn1cnnc1SCC(=O)Nc1cccc(S(=O)(=O)N2CCCCC2)c1	-21.2% (inactive)	
C=CCOC(=O)C1=C(C)NC(C)=C(C(=O)OCC=C)C1c1cccs1		16.4 µM (active)
O=C(CN1CCN(c2nc(-c3ccccc3)cs2)CC1)NCc1ccc2c(c1)OCO2	-8.12% (inactive)	
Cc1nnc(SCC(=O)NCc2ccccc2Cl)c2nn(-c3ccccc3)c(C)c12	-5.48% (inactive)	
COc1ccc(NC(=O)C2Cc3c(-c4cccc(NC(C)=O)c4)ccnc3O2)cc1OC (stereo not drawn)	-18.5% (inactive)	
CC1CN(C(=O)c2cccc(NS(=O)(=O)c3ccc(Br)cc3)c2)CC(C)O1 (stereo not drawn)	-24.9% (inactive)	
O=C(NCCO)c1cccc(-c2cccc3nccn23)c1	2.1% (inactive)	
CCOC(=O)c1ccccc1NC(=O)c1nn(-c2ccc(OC)c(Cl)c2)c(=O)c2c1c1ccccc1n2C	-2.72% (inactive)	
Cc1ccc(Cc2c(-c3ccco3)nc3ccc(Cl)cn23)cc1	-9.86% (inactive)	
CC1=C(C(=O)Nc2ccccc2)C(c2cccs2)C(C#N)=C(SCC#N)N1 (stereo not drawn)	-9.02% (inactive)	
O=c1c2ccccc2n(Cc2cccc(Cl)c2)c(=O)n1Cc1ccccc1	0% (inactive)	
CCOC(=O)C1(C)CCCN(C(=O)c2ccc(N(C)C)cc2)C1 (stereo not drawn)	3.14% (inactive)	
Cc1ccc(S(=O)(=O)Nc2nc(C)cc(-n3nc(C)cc3C)n2)cc1	2.01% (inactive)	
CCOc1ccc(S(=O)(=O)N2CCN=C2Cc2ccccc2)cc1C	-1.27% (inactive)	
O=C(NCCS(=O)(=O)N1CCN(c2ccccc2)CC1)c1cc(=O)c2ccccc2o1	-16.5% (inactive)	
O=C(c1ccc(Oc2ccc(Cl)cc2)c([N+](=O)[O-])c1)N1CCCC1	-2.56% (inactive)	
CC(=O)Nc1cc(-c2cccc(CO)c2)cn2c(-c3cccc(C(F)(F)F)c3)cnc12	5.62% (inactive)	
CC1(C(=O)NS(=O)(=O)c2cccs2)CCN1C(=O)Cc1ccc(-c2ccccc2)cc1 (stereo not drawn)	2.38% (inactive)	
